Screens: PubChem BioAssay, National Center for Advancing Translational Sciences (NCATS)
Lassa entry inh: qHTS for Inhibitors of binding or entry into cells for Lassa Virus | Potency, µM (doses to about 37.9 µM), without a hit: at the top dose activity change, negative = inhibition, actives largely listed as inhibitors | actives 1.2% (n = 300,000) | Lassa virus pseudotype entry inhibition, cell reporter; calls by dose curve; tested in HEK293 cells; also: nearly all actives have a fitted effect of over 50% in size
FMDV antiviral: High Throughput Screening for Foot and Mouth Disease Virus Antivirals; actives 1.2% (n = 410,000); FMDV antiviral cell-based qHTS; AID 1159524, 2015; Potency, µM (top dose mostly 57.9 µM), inactives show top-dose activity change, negative = inhibition, usual class: inhibitors; calls by dose curve; tested in HEK293T cells; also: read-out not given here; nearly all actives have a fitted effect of over 45% in size
Sm TGR inh: qHTS Assay for the Inhibitors of Schistosoma Mansoni Peroxiredoxins; Schistosoma mansoni thioredoxin glutathione reductase (TGR), Q962Y6; purified TGR, DTNB reduction, TNB absorbance 405 nm; Potency, µM (series often up to 114 µM), for the others: at the highest dose activity change, negative = inhibition, usual class: inhibitors; actives 3% (n = 360,000); AID 485364, 2010; active = well fitted inhibition curve with a large enough effect; inconclusive = small, poorly fitted or top-dose-only effect; inactive = no such curve, though single readings can be large or run the other way; also: nearly all actives have a fitted effect of over 60% in size
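Kinetic colorimetric format: TGR-catalysed, NADPH-driven DTNB reduction monitored via TNB absorbance. Enzyme dispensed at 20 nM; compound exposure 15 min at room temperature before reaction start.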
Vaccinia Venus: qHTS for Stage-Specific Inhibitors of Vaccinia Orthopoxvirus: Venus Reporter Primary qHTS; Potency, µM (titrated, usually from 36.5 µM), without a hit: top-dose activity change, negative = inhibition, most hits filed as inhibitors; Vaccinia virus Venus reporter expression, fluorescence; actives 0.46% (n = 330,000); calls by dose curve; tested in A549 cells; also: nearly all actives have a fitted effect of over 30% in size
Marburg entry inh: qHTS for inhibitors of binding or entry into cells for Marburg Virus; Marburg virus pseudotyped entry inhibition, cell reporter; Potency, µM (highest dose often 37.8 µM), for inactives: at the top dose activity change, negative = inhibition, usual class: inhibitors; actives 1.8% (n = 300,000); AID 540276, 2011; calls by dose curve; tested in HEK293 cells
Vaccinia mCherry: qHTS for Stage-Specific Inhibitors of Vaccinia Orthopoxvirus: mCherry Reporter Primary qHTS. Vaccinia virus mCherry reporter infection, fluorescence. Potency, µM (top dose mostly 36.5 µM), inactives show at the highest dose activity change, negative = inhibition, usual class: inhibitors. actives 0.63% (n = 310,000); calls by dose curve; tested in A549 cells; also: nearly all actives have a fitted effect of over 35% in size
Starred values were filed as active, the others as inactive; i = inactive; u = inconclusive; x = no result given; [ ] = remark or other dose. Only some compounds are listed: those with a hit (about 5.4% of all), similar ones and a draw of the others. % is scaled to controls: 0 for no effect and ±100 for the full control effect; potency is read from the fitted curve at half-maximal effect.

SMILES	Lassa entry inh	FMDV antiviral	Sm TGR inh	Vaccinia Venus	Marburg entry inh	Vaccinia mCherry
Cc1ccc(-c2n[nH]c(=S)n2/N=C/c2ccc(C)s2)cc1	1.3µM*	-6%	5%	-13%	-10%	x
COc1ccccc1CNC(=O)c1cnn(-c2nccc(-c3cccs3)n2)c1C	x	49%	x	-13%	x	-9%
Cc1ccc(S(=O)(=O)n2nc(OC(=O)c3cccc(F)c3)cc2N)cc1	2%	16%	13µM*	-15%	-1%[46.1 µM]	-8%
Cc1ccccc1Nc1nnc(SCC2CCCCO2)s1 (centres undefined)	u	8%	-6%	-14%	u	-7%
CC1=C(C#N)C(=O)NC(=O)/C1=C\c1ccc(-c2ccc(C)cc2[N+](=O)[O-])o1	17%	-11%	8.9µM*	6%	8%[46.1 µM]	7%
CC(=O)c1ccccc1-c1ccc2c(c1)CC(CNC(=O)c1cc(C)on1)O2 (centres undefined)	x	-26%	x	-5%	x	-20%
O=C(Nc1cccc(N2CCC(NCc3cnn(-c4ccccc4)n3)CC2)c1)c1cccnc1	x	-16%	x	-8%	x	-12%
O=c1c2c3c(sc2n2cnnc2n1-c1ccccc1)N(Cc1ccccc1)CCC3	17%	-10%	25µM*	x	9%	x
C=C[C@H](O)Cc1c(C)n[nH]c1C	x	x	x	x	1%	x
CCCCN1/C(=C/c2ccc3ccccc3[n+]2CC)Sc2ccccc21	2.2µM*	20µM*	x	422%	5.6µM*	-5%
Cc1c(C(=O)Oc2cc(N)n(S(C)(=O)=O)n2)cccc1[N+](=O)[O-]	-1%	-9%	8.9µM*	-4%	-12%[46.1 µM]	i
COc1ncccc1C(=O)NC1CCCc2c1cnn2-c1ccc(C)c(C)c1 (centres undefined)	x	-40%	-3%	x	x	x
CCc1cccc(C)c1NC(=O)CN1CCCN(Cc2ccccc2Cl)S1(=O)=O	-8%[46.1 µM]	-19%	-1%	-10%	x	-7%
CCOC(=O)c1ccc(NC(=O)CSc2cn(CC(=O)N3CCCC3)c3ccccc23)cc1	1%[46.1 µM]	-12%	0%	-9%[7.34 µM]	x	-10%[7.34 µM]
O=C(Cn1c(=O)n(Cc2nc(-c3ccccc3)no2)c(=O)c2ccccc21)Nc1cccc(C(F)(F)F)c1	9%[46.1 µM]	20µM*	9%	-17%	x	-11%
O=C(NCC1Cc2cccc(-c3cccnc3)c2O1)c1cc(-c2ccccc2)n[nH]1 (centres undefined)	x	-13%	x	-16%	x	i
O=C(NCC1OCCc2ccccc21)c1ccc(NC(=O)c2ccc(Cl)cc2Cl)cc1 (centres undefined)	-19%	u	0%	2%	-28%	-7%
O=c1[nH]c(=S)[nH]c(O)c1/C=C1/C=c2ccccc2=N1	u	25µM*	u	-16%	u	i
O=C(/C=C/c1ccco1)NCc1ccc2c(c1)OCO2	6%[46.1 µM]	0%	14µM*	2%	-7%[46.1 µM]	i
COc1ccc(NS(=O)(=O)c2cc(NC(=O)C3CC3)ccc2N2CCCCC2)cc1	u	42%	5%	-21%	u	-6%
Cc1csc[n+]1CC(=O)c1ccc(I)cc1	x	x	x	-17%	x	-14%
CCc1ccc(NC(=O)CN2C(=O)C(c3ccc(Cl)cc3)=NC23CCCCC3)cc1	-2%[46.1 µM]	-23%	11%	-22%	-5%[46.1 µM]	-19%
O=C([C@H](c1ccccc1)N1CCOCC1)N1CCOCC1	x	x	x	x	29%[46.1 µM]	x
O=C(CN1CCc2ccccc2C1)Nc1ccccc1Cl	x	-4%	17%	x	x	x
COc1ccc(NC(=O)CCc2nc(C3=CCN(Cc4cccc(Cl)c4)CC3)no2)cc1OC	-27%[46.1 µM]	32µM*	-31%	-17%	x	-3%
SMILES	Lassa entry inh	FMDV antiviral	Sm TGR inh	Vaccinia Venus	Marburg entry inh	Vaccinia mCherry
CC(=O)C1=CN(CCc2c[nH]c3ccccc23)C(=O)NC1c1ccccc1 (centres undefined)	x	x	x	x	3%[14.2 µM]	x
COc1ccc2cc(-c3cc(C(=O)O)c4ccccc4n3)ccc2c1	0.35µM*	10µM*	2%	4%	0.71µM*	10µM*
COc1cc(C)c(CN2CCOc3ccc(C(O)c4cccnc4)cc3C2)cc1C (centres undefined)	x	-19%	x	-4%	x	-9%
Cc1ccc(S(=O)(=O)NCC2CCC(C(=O)N3CCC4(CC3)OCCO4)CC2)cc1 (centres undefined)	-12%	-17%	6%	-19%	1%	x
CCOc1ccccc1CNCc1cccn1-c1nnc(N2CCN(c3ccccc3)CC2)s1	u	u	5%	u	x	u
Cc1ccc(O)c(N=NC2=C(O)CC(C)(C)CC2=O)c1	u	22%	-19%	u	10µM*	u
C=C1C(=O)OC2C=C(CO)C3OC3C3OC3(C)CC(OC(=O)/C(=C/C)COC(C)=O)C12 (centres undefined)	u	7.9µM*	x	-18%	2.5µM*	u
O=C(O)C1CSCN1S(=O)(=O)c1cccc2nsnc12 (centres undefined)	2%	u	45µM*	x	-1%	x
C/C(=N\NC(=S)NCc1ccccc1)c1ccc2ccccc2c1	2.3µM*	-6%	-3%	-2%	u	i
N#C/C(=C(/O)CCl)c1nc2c(s1)CCc1ccccc1-2	12%	25µM*	7.9µM*	-26%	21%[46.1 µM]	-17%
N#Cc1c(N)n(-c2ccccc2N)c2nc3ccccc3nc12	-14%[46.1 µM]	-25%	45µM*	-4%	0%[46.1 µM]	-22%
CN(CC(O)COc1ccc(OCC(O)CN(C)C2CCCCC2)cc1)C1CCCCC1 (centres undefined)	u	-1%	0%	-23%	10µM*	i
COC(=O)C(C(=O)OC)C(C[N+](=O)[O-])c1ccc(OC)c(OC)c1 (centres undefined)	-12%	-13%	-9%	-8%	-36%	-15%
CCCCOc1ccc(/C=C/C(=O)Nc2ccc([N+](=O)[O-])cc2C)cc1	0%	0%	-2%	-5%	-7%	i
Cn1nnnc1SCC1=C(C(=O)O)N2C(=O)C(NC(=O)C(OC=O)c3ccccc3)C2SC1 (centres undefined)	x	32%	x	-4%	x	-7%
CCc1ccccc1NC(=O)Cn1c(=O)n(-c2ccc(C)c(C)c2)c(=O)c2oc3ccccc3c21	22%[46.1 µM]	1%	u	-16%	x	-22%
O=C(O)c1cc(Nc2cc(Cl)c3nonc3c2[N+](=O)[O-])ccc1O	x	-19%	0.1µM*	x	x	x
C=CCOc1ccc(CC2C(=O)N(C)C(=O)N(C)C2=O)cc1	0%	-24%	25µM*	2%	8%	-13%
CC(C)c1ccc(C2NC(=O)NC3=C2CCc2ccccc23)cc1 (centres undefined)	-18%	u	u	-19%	-56%	u
Cc1ccc(SCCNC(=O)c2ccc(C)c(S(=O)(=O)Nc3ccccc3C)c2)cc1	10µM*	x	7%	-22%	23µM*	-19%
